These entries were drawn from the full list.
aSyn UTR act: Activators via SNCA 5'UTR binding, MLPCN. alpha-synuclein 5'UTR reporter, activators screen. activity score, % (tested at 7.5 µM), hits read low. 300,000 tested, 7.1% active. AID 1814; in the data active means activity score below about -60%
Starred values were filed as active, the others as inactive.

SMILES | aSyn UTR act
CC(=O)n1nc(-c2ccc(C)cc2)nc1NCc1ccco1 | -161*
O=c1c(-c2ccc(Cl)cc2)c[nH]n1-c1ccccc1 | -145*
C=CCn1c(-c2ccccc2)c[nH]c1=S | -120*
COc1ccc(C(=O)NNC(=O)c2cccc(F)c2)cc1 | -82*
Cc1ccc(N=Cc2cccc(O)c2O)c(C)c1 | -62*
Cc1cc(C(=O)N/N=C/c2ccc(C)o2)c2ccccc2n1 | 65
COc1ccc2cc(-c3cc(C(=O)OCC(=O)Nc4c(C)n(C)n(-c5ccccc5)c4=O)c4ccccc4n3)ccc2c1 | 52
CC1=Nc2cc(C(=O)NCC3CCCO3)ccc2Sc2ccc(Br)cc21 (stereo not given) | -113*
CC(=O)c1sc(NC(=O)c2cnc(Cl)c(Cl)c2)nc1C | -128*
Cc1cc2ncc(S(C)(=O)=O)c(N)n2n1 | 60
O=c1cc(-c2cccc(Br)c2)oc2cccc(O)c12 | -141*
O=C(Nc1ccc(Cl)cc1)c1ccc2ncsc2c1 | -227*
CCCn1nnc(NC(=O)c2ccc(Cl)cc2Cl)n1 | -115*
Cc1cc(C(=O)CN2C(=O)C(=O)N(Cc3ccccc3)C2=O)c(C)n1-c1ccc2c(c1)OCCO2 | -74*
O=[N+]([O-])c1ccccc1/C=C/C=N/N1CCCCC1 | -205*
Cc1ccc(C(=O)N2CCN3C(=O)c4ccccc4C23c2ccc(Cl)cc2)cc1 (stereo not given) | -69*
CCOc1ccc(C(=O)Nc2ccc(Cl)cn2)cc1Cl | -182*
COc1cc(/C=N/NC(N)=S)ccc1OCc1ccc(C)cc1 | -179*
Cn1nccc1C(=O)N/N=C/c1ccccc1[N+](=O)[O-] | -89*
CCC1CCCCN1C(=O)CCS(=O)(=O)c1ccccc1 (stereo not given) | -93*
Oc1cccc(-c2nc3ccc4ccccc4c3c3c2CCC3)c1 | -137*
O=C(Nc1ncc(Cc2ccccc2)s1)C1COc2ccccc2O1 (stereo not given) | -190*
COc1ccc2nc(NC(=O)CSc3nnnn3C)sc2c1 | -122*
Nc1[nH]c(N=NC(=O)c2ccccc2O)c2ccccc12 | -150*
CCCCCOC(=O)NCC(O)c1ccccc1 (stereo not given) | -128*
SMILES | aSyn UTR act
c1cnc(SCCOc2ccc3c(c2)CCC3)nc1 | -111*
COc1ccc(-c2nc(-c3ccccc3OC)no2)cc1OC | -231*
O=C(NCCC1=CCCCC1)c1coc(=O)c(Br)c1 | -65*
CC(C)(C)c1cc[n+](/C(C(=S)Nc2ccccc2F)=C(/[O-])c2ccc3c(c2)OCCO3)cc1 | -74*
Cc1ccccc1CSc1nnc(-c2ccncc2)o1 | -86*
O=C(/C=C/c1c(Cl)cccc1Cl)Nc1ccncc1 | -293*
COc1cc(/C=N/NS(=O)(=O)c2ccc(C)cc2)ccc1OCc1cccc(C(=O)O)c1 | 90
CS(=O)(=O)c1ccc2nc(NC(=O)Nc3cccc(Cl)c3)sc2c1 | -85*
CCCCc1nc2cc(C(=O)NC(C)c3cnn(C)c3)ccc2o1 (stereo not given) | -77*
CCSc1nnc(NC(=O)NC2CCCCC2)s1 | -64*
CCOc1ccc(-n2nc3ccc(NC(=O)CC)cc3n2)cc1 | -120*
Cc1ccc(C(=O)NC2CCC(C)CC2)s1 (stereo not given) | -92*
COc1cccc(C2=CC(c3cc(OC)ccc3OC)n3nnnc3N2)c1 (stereo not given) | -165*
CCc1ccc(OCc2ccc(C(=O)O)o2)cc1 | -145*
CCCc1ccc(C(=O)O/N=C(\N)c2ccccn2)cc1 | 72
Cc1cc2cc(CNC(=O)Nc3ccccc3)ccc2[nH]1 | -98*
COc1ccc(C2=NN(S(C)(=O)=O)C(c3cccs3)C2)cc1OC (stereo not given) | -115*
C/C(=N\Nc1cccc2cccnc12)c1ccc[nH]1 | -123*
N#Cc1ccc(-c2cn3c(n2)SCC3)cc1 | -144*
Cc1occc1-c1nc(-c2ccncc2)no1 | -77*
COc1ccccc1/C=C\C=N\NC(=O)c1ccco1 | -98*
COc1ccc(NC(=O)Nc2cc3oc4ccccc4c3cc2OC)cc1 | -152*
Fc1ccccc1C1CCN(Cc2nc(CC3CC3)no2)C1 (stereo not given) | -82*
Nc1nonc1-n1nnc(C(=O)N/N=C/c2ccc(OCc3ccccc3)cc2)c1COc1ccc(F)cc1 | -96*
CC(C)(C)C(=O)NC(=S)NNC(=O)c1sc2ccccc2c1Cl | 89
SMILES | aSyn UTR act
Cc1ccc(/C=N/NC(=O)c2nn(C)cc2Cl)cc1 | -108*
N#Cc1nc(-c2ccc(OCc3ccccc3Cl)cc2)oc1NCCCn1ccnc1 | -65*
O=C(O)c1ccc(-c2nc(-c3ccc(Cl)c(Cl)c3)cs2)cc1 | -100*
COc1cccc(N=Nc2c(C)[nH]n(-c3ccccc3)c2=O)c1 | -145*
COc1ccc(NC(=O)CSc2ccc3c4c(cccc24)C(=O)c2ccccc2-3)cc1 | -65*
Fc1ccc(Nc2nc3ccccc3s2)cc1 | -207*
Cc1ccc(Cc2nc(-c3ccccn3)no2)cc1 | -95*
CN(C)c1ccc(N=C/C=C2\N(C)c3ccccc3C2(C)C)cc1 | -114*
O=C1CCNc2cc3ccccc3cc21 | 78
COc1cccc(-c2noc(C3CCCN(C(=O)c4ccccc4OC)C3)n2)c1 (stereo not given) | -85*
Nc1ccc(-c2cc3ccccc3oc2=O)cc1 | 106
Cc1ccc(NC(=O)c2ccccc2)cc1OC(=O)c1ccccc1 | -109*
NC(=O)c1ccccc1NC(=S)NC(=O)c1ccc(Br)o1 | -124*
